A selection follows.
aSyn UTR act = Activators via SNCA 5'UTR binding, MLPCN; alpha-synuclein 5'UTR reporter, activators screen; activity score, % (tested at 7.5 µM), hits read low; 300,000 compounds, 7.1% hits; in the data active = activity score below about -60%
Starred values were filed as active, the others as inactive.

SMILES	aSyn UTR act
Cc1nc2sc(-c3ccccc3)cc2c(=O)n1N	75.4
O=C(/C=C/c1ccc([N+](=O)[O-])s1)N1CCCC1	-101.7*
CCOC(=O)/C(=N/Nc1ccc(C)cc1)S(=O)(=O)c1ccc(Cl)cc1	-141.9*
CCOC(=O)c1ccc(N2CN(CC)CNC2=S)cc1	63.9
Cc1c(-c2ccc(Cl)cc2)[n+](=O)c(-c2ccccc2)cn1[O-]	-118.3*
Cc1ccc(NC(=O)/C=C/c2ccc(Cl)cc2)nc1	-157.7*
CCNc1ccccc(-c2ccc3ccccc3n2)c1=O	-186.4*
COc1ccc(NC(=O)N2CCCCCC2)cc1	-76.9*
CN(CCc1cnn(C)c1)Cc1cn[nH]c1-c1ccc(-c2ccccc2)cc1	-84.2*
O=C1/C(=C\c2ccco2)NC(=S)N1c1ccccc1	-83.6*
COc1ccc(CCN2CCC(Nc3nc4ccccc4n3Cc3ccc(F)cc3)CC2)cc1	102.5
CC1Cc2ccccc2N1c1ncnc(N)c1[N+](=O)[O-] (configuration not stated)	68.7
NS(=O)(=O)c1cccc(NC(=S)NC(=O)C23CC4CC(CC(C4)C2)C3)c1	-62.3*
COc1ccc(N(C(=O)c2cnccn2)C(C(=O)NCc2ccccc2)c2ccc(O)cc2)cc1 (configuration not stated)	-75.9*
COc1ccc(NC(=O)CSc2nnc(-c3cccc(O)c3)o2)cc1	-109.8*
Cc1c(-c2ccccc2)nnn1-c1ccc(F)cc1F	-93.1*
c1ccc(-c2ccc(-n3ccnc3)cc2)cc1	-80.8*
Cc1ccccc1C(=O)O/N=C(\N)c1cccc([N+](=O)[O-])c1	-274.9*
C(=N\Nc1ccc2nncn2n1)/c1ccccn1	66.6
N#Cc1ccsc1NC(=O)CCc1ccccc1	-80.7*
Cc1cccc(N/N=C2/COC(C)(C)CC2=O)c1	-101.4*
CCOc1cccc(C(=O)NC(=S)Nc2ccccc2)c1	-184.2*
COc1ccc(C(=O)CN2C(=O)c3ccccc3S2(=O)=O)cc1	101.3
O=C(CCN1CCN(c2ccccc2)CC1)N/N=C/c1ccccc1O	70.6
CCN(CC)S(=O)(=O)c1cc(C(=O)Nc2cc(C)[nH]n2)ccc1Cl	-161.0*
SMILES	aSyn UTR act
Cc1ccc(/C(=N/Nc2ncnc3ccccc23)C(=O)O)cc1	-69.0*
Cc1cc(NC(=O)Cc2ccsc2)ccc1Br	-111.6*
Cc1cccc2c(=O)c(C(=O)NCc3cccs3)c[nH]c12	-110.4*
Cc1ccc2nc(NC(=O)c3ccccn3)sc2c1	111.4
CCN(CC)CCCNC(=O)c1ccc2c3n(nc2c1)-c1ccc(Cl)cc1CO3	-245.7*
Cc1ccc(-c2ccc(SCC(=O)c3ccccc3)nn2)cc1	-64.9*
CC(=O)c1cccc(NC(=O)COC(=O)c2ccccc2C)c1	-101.2*
O=C(NCC1COc2ccccc2O1)c1ccccc1 (configuration not stated)	-137.0*
CCCCC(=O)Nc1sc2c(c1C(N)=O)CCC2	-85.2*
Cc1ccc(/C=C2/NC(=O)N(c3ccccc3)C2=O)o1	-104.7*
Cc1cc(N2CCOCC2)ccc1/C=C1/SC(=O)NC1=O	-66.6*
Oc1sc(C=Nc2ccc(F)cc2)c2ccccc12	-227.2*
COc1cc(C2CC(c3cccs3)=NN2C(=O)CCl)ccc1OC(F)F (configuration not stated)	107.1
O=C1CCNc2cc3ccccc3cc21	77.7
COCCNc1nc2sc3c(c2c(=O)n1Cc1ccco1)CCCCC3	-72.2*
CC(c1ccccn1)N(C)C(=O)c1ccc2nc(Cc3ccccc3F)oc2c1 (configuration not stated)	-101.9*
Cc1ccc(Nc2nnc(SCC3CCCCO3)s2)cc1 (configuration not stated)	-136.5*
Cc1cnnc2ccc3c(no[n+]3[O-])c12	-92.6*
O=c1cc(-c2cccs2)oc2ccc(Cl)cc12	-177.6*
CCOc1cccc2cc(-c3csc(NC(=O)CCC(=O)NCCN4CCCCC4C)n3)c(=O)oc12 (configuration not stated)	-134.5*
Cc1ccc(C(=O)/C=C/c2ccc3ncccc3c2)cc1	-67.6*
Cn1c(=O)c2nc(-c3ccccc3)oc2c2ccccc21	-69.3*
CC(C)(C)c1ccc(-c2noc(-c3ccc4c(c3)CCO4)n2)cc1	-156.8*
COc1cc(C)ccc1OCc1cc(C(=O)NCCN2CCOCC2)no1	-123.9*
O=C(Nc1ccc(Br)cc1)N1CCCCCC1	-144.3*
SMILES	aSyn UTR act
Cc1ccc(NC(=O)c2nnn(-c3ccc4c(c3)OCCO4)c2N)cc1	-148.6*
O=C(CCSc1ccccc1)Nc1nc2c(s1)CCCC2	-85.6*
O=C(Nc1ccc(F)cc1)NC1CCCCC1	-111.2*
COC(=O)c1ccc2nc(NC(=O)C3CC3)sc2c1	-145.8*
Cc1cccc(-n2c(SCC(=O)Nc3ncc(Cl)cc3Cl)nc3ccccc32)c1	58.4
O=C(NC1CCCCC1)c1cc(-c2ccc(Cl)cc2)on1	-114.7*
O=C(Nc1ccc(N2CCCCC2)cc1)C(Cl)c1ccccc1 (configuration not stated)	-235.9*
Cc1cc(=O)oc2cc(NC(=O)c3cccc(S(C)(=O)=O)c3)ccc12	-97.1*
O=C(NCc1csc(-c2ccccc2)n1)c1cc(F)cc2c1OCOC2	-113.1*
Cc1ccc(NC(=O)c2ccc(OC(=O)C(C)Oc3ccc(Cl)cc3C)cc2)cc1 (configuration not stated)	-127.9*
C/C(=N/NC(=O)c1cc2ccccc2cc1O)C1C(=O)c2ccccc2C1=O	-93.9*
O=C(Cc1ccccc1[N+](=O)[O-])NCc1ccc(Cl)cc1Cl	-142.2*
Cc1cc(CNC(=O)Nc2ccc3c(c2)OCO3)nn1C	-79.5*
O=C(Cc1ccccc1)Nc1ccc(NC(=O)c2ccco2)nc1	-148.6*
CCCn1c(NC(=O)c2ccc([N+](=O)[O-])o2)nc2ccccc21	-88.5*
Oc1cccc(/C=N/Nc2ncnc3c2ncn3Cc2ccccc2)c1	-76.9*
O=c1c2cnn(-c3ccccc3)c2ncn1CCc1ccccc1	-113.7*
Cc1ccc(OCCOc2ccc(Cl)cc2Cl)c([N+](=O)[O-])n1	-87.5*
CCCOc1cccc(C(=O)NC(=S)Nc2ccc(N3CCN(C)CC3)cc2)c1	-68.8*
O=c1oc2ccccc2cc1-c1csc(Nc2nc3ccc(F)cc3s2)n1	-114.8*
CCCCC(=O)N1CCN(c2nc3ccc(Br)cc3s2)CC1	-102.4*
OCC1CCCN(C(=S)Nc2ccc(Nc3ccccc3)cc2)C1 (configuration not stated)	-130.1*
Cc1ccc(Nc2ccc(NCc3ccccc3)nn2)cc1C	-87.4*
O=c1oc2ccccc2cc1-c1nc2c(s1)CCc1ccccc1-2	-81.1*
O=C(CSc1nnnn1-c1ccccc1)NC(=O)Nc1ccc2c(c1)OCCO2	-85.6*
SMILES	aSyn UTR act
COc1cccc(N/C=C/c2onc(C)c2[N+](=O)[O-])c1	-151.1*
O=C1CCCN1CCCNc1ncnc2c1cnn2-c1ccc(Cl)cc1	-151.8*
CCC(=O)Nc1c(C(=O)Nc2cccc(OC)c2)oc2ccccc12	-123.4*
Fc1ccccc1N1CCN(c2cnc3ccccc3n2)CC1	-69.9*
COc1cc(/C=C2/C(=N)N3C=CSC3=NC2=O)ccc1OCCCOc1ccccc1C	-117.9*
O=c1[nH]c(-c2ccccc2)nc2sc(-c3ccccc3)cc12	-235.3*
CCn1c(/C=C\c2ccccc2C)nc2ccccc2c1=O	-62.6*
COc1ccc(C(=O)CCNc2cccc(Cl)c2)cc1	-113.7*
Cc1ccnc(NC(=O)C2CCN(S(=O)(=O)c3ccc(Cl)c(C(F)(F)F)c3)CC2)c1	-63.4*
Cc1ccnc(NC(=O)c2cc3ccccc3oc2=O)c1	-202.5*
O=C(Nc1ccc2ncccc2c1)c1cccc(Br)c1	-375.2*
CCOc1ccc2nc(NC(=O)COC)sc2c1	-97.2*
COc1ccc(C(=O)Nc2sc(C)c(-c3ccccc3)c2C#N)cc1OC	-91.8*

Source: PubChem BioAssay (Broad Institute)
